Among the data in ChEMBL document CHEMBL1961873, “Compounds: GSK PKIS; Assays: Nanosyn kinase panel” (2012) are inhibition values, retold here.

The target in test [1] is Protein kinase C gamma type (Homo sapiens) (UniProt P05129). Conditions: at 1 µM.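 Also: each value is an averaged percent inhibition of the enzyme.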
Test [2] addresses T1, Protein kinase C iota type (Homo sapiens) (UniProt P41743).
T1 sequence (whole entry): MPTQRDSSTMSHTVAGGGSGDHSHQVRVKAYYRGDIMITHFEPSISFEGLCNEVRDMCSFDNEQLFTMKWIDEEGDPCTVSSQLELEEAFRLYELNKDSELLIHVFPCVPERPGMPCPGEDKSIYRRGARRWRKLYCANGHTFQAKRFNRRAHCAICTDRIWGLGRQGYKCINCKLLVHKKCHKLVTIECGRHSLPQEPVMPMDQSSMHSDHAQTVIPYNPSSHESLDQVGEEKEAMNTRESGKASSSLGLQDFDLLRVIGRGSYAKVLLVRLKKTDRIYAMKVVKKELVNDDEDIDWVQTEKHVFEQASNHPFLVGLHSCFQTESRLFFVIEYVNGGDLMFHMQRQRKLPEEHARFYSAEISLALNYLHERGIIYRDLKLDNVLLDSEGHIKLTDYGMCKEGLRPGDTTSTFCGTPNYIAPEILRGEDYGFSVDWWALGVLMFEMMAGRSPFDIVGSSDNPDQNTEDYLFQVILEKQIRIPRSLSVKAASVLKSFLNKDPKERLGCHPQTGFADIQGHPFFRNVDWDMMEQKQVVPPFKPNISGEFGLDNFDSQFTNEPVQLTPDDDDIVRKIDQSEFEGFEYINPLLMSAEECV
Conditions: at 0.1 µM.

The target of test [3] is T1, Protein kinase C iota type (Homo sapiens). Conditions: at 1 µM.
Test [4] deals with Protein kinase C theta type (Homo sapiens) (UniProt Q04759). Conditions: at 0.1 µM.
Test [5] shares this target. Conditions: at 1 µM.
For test [6], the target named is Protein kinase C beta type (Homo sapiens) (UniProt P05771). Conditions: at 0.1 µM.
Test [7] has the same target. Conditions: at 1 µM.
Test [8] addresses T2, Serine/threonine-protein kinase D1 (Homo sapiens) (UniProt Q15139).
T2 sequence (whole entry): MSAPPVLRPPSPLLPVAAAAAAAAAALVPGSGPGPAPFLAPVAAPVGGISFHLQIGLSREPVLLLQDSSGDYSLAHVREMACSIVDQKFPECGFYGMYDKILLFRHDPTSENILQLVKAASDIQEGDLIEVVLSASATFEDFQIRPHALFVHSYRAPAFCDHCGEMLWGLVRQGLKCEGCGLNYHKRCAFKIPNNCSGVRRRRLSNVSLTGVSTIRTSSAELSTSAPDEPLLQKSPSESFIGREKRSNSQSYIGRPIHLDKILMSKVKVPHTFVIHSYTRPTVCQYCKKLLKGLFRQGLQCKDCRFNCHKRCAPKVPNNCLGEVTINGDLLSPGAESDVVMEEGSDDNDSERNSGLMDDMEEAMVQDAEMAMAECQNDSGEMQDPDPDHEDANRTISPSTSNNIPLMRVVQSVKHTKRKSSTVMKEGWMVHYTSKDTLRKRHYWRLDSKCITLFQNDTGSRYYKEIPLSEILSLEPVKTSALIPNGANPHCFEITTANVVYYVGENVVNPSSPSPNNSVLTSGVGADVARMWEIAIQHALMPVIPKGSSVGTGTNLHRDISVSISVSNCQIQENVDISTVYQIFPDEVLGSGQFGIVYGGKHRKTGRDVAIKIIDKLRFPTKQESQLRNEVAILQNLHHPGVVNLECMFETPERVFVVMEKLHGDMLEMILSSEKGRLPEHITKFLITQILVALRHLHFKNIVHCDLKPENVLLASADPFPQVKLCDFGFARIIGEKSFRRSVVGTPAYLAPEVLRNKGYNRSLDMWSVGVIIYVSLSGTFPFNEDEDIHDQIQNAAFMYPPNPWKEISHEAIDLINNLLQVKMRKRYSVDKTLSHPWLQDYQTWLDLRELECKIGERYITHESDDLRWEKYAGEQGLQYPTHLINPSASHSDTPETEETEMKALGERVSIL
Conditions: at 0.1 µM.

Test [9] deals with T2, Serine/threonine-protein kinase D1 (Homo sapiens). Conditions: at 1 µM.
In test [10] the target is T3, Serine/threonine-protein kinase D2 (Homo sapiens) (UniProt Q9BZL6).
T3 sequence (whole entry): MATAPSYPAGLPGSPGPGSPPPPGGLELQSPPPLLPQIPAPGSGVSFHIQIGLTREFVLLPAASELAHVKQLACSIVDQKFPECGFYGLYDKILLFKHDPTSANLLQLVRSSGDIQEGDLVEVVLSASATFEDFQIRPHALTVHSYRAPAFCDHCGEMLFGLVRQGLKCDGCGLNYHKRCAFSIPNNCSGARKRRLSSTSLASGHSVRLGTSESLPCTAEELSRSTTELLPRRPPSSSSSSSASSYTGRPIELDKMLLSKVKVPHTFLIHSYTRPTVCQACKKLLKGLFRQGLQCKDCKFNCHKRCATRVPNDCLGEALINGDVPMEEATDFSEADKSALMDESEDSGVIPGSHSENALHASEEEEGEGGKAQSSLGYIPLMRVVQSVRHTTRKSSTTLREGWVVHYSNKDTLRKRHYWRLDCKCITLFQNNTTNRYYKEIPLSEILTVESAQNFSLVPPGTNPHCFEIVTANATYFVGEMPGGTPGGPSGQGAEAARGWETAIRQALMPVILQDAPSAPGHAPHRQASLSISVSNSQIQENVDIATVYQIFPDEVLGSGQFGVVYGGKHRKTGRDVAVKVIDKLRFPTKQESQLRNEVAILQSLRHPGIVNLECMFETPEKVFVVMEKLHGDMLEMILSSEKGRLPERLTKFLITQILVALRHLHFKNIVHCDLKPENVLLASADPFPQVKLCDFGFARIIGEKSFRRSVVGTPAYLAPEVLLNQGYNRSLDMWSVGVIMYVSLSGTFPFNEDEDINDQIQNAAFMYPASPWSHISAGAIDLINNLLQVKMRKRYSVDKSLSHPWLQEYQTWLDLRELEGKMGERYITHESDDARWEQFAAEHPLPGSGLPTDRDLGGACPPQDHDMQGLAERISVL
Conditions: at 0.1 µM.

Test [11] concerns the target T3, Serine/threonine-protein kinase D2 (Homo sapiens). Conditions: at 1 µM.
Test [12] has as its target T4, Serine/threonine-protein kinase D3 (Homo sapiens) (UniProt O94806).
T4 sequence (whole entry): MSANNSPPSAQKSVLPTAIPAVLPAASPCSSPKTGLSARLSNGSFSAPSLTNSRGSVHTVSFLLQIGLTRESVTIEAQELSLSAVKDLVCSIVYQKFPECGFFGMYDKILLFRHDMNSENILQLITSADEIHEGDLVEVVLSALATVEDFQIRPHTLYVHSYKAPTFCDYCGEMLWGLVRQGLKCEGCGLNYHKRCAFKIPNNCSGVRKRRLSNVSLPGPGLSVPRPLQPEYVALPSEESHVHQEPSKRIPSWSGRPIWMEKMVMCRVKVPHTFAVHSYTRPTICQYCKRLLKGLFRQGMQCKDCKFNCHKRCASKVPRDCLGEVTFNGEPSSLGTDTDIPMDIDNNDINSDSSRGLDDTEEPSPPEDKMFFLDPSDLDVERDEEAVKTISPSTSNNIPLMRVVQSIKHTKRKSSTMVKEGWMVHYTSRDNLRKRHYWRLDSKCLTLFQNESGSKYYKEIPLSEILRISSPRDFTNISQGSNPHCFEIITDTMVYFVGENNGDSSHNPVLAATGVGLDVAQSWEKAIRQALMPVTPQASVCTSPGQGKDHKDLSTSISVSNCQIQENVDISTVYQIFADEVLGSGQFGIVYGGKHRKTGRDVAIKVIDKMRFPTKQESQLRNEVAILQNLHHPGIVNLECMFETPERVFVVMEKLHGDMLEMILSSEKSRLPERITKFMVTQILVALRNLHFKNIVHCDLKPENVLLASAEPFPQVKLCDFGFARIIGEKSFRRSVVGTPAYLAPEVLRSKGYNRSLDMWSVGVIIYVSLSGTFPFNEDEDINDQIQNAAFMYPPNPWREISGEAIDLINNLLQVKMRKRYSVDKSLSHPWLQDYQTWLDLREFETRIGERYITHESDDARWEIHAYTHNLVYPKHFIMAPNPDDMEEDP
Conditions: at 0.1 µM.

The target of test [13] is T4, Serine/threonine-protein kinase D3 (Homo sapiens). Conditions: at 1 µM.
Test [14] addresses T5, cGMP-dependent protein kinase 1 (Homo sapiens) (UniProt Q13976).
T5 sequence (whole entry): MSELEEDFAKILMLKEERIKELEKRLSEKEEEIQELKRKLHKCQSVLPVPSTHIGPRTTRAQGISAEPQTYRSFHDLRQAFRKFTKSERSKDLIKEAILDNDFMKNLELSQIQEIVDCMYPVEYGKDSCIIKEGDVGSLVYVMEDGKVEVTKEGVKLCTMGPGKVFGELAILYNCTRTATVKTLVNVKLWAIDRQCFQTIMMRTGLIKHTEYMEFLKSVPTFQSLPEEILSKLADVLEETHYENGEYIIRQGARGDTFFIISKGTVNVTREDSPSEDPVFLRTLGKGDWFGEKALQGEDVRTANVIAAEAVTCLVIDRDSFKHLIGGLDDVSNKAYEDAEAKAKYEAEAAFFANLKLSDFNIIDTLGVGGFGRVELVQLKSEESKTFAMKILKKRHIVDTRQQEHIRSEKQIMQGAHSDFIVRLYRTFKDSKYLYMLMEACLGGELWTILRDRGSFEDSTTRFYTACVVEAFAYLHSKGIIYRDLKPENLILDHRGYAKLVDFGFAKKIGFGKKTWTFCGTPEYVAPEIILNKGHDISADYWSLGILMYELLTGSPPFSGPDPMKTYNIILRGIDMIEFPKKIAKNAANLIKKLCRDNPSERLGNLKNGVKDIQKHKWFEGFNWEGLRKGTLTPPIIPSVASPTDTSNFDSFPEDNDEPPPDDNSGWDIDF
Conditions: at 0.1 µM.

The target in test [15] is T5, cGMP-dependent protein kinase 1 (Homo sapiens). Conditions: at 1 µM.
Test [16] addresses T6, cGMP-dependent protein kinase 2 (Homo sapiens) (UniProt Q13237).
T6 sequence (whole entry): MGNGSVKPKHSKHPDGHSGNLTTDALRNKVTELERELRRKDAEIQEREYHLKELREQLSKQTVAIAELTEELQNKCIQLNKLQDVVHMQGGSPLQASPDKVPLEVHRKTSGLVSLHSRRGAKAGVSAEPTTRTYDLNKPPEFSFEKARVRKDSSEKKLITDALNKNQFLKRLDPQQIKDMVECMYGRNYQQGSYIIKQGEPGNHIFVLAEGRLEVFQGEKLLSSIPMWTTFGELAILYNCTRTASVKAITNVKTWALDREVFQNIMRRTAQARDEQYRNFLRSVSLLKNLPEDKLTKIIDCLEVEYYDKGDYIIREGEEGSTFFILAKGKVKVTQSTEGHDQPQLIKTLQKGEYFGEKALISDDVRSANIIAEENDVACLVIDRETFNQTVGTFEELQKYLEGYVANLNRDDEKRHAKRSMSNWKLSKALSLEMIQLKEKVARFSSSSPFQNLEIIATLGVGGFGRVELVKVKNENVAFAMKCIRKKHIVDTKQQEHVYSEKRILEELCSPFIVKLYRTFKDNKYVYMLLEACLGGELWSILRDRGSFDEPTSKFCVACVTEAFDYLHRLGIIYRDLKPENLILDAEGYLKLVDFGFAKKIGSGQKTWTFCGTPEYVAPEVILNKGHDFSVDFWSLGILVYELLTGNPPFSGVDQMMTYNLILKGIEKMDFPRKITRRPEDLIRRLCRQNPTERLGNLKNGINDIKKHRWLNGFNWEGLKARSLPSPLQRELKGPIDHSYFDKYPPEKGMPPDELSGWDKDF
Conditions: at 0.1 µM.

For test [17], the target named is T6, cGMP-dependent protein kinase 2 (Homo sapiens). Conditions: at 1 µM.
Test [18] concerns the target T7, cAMP-dependent protein kinase catalytic subunit PRKX (Homo sapiens) (UniProt P51817).
T7 sequence (whole entry): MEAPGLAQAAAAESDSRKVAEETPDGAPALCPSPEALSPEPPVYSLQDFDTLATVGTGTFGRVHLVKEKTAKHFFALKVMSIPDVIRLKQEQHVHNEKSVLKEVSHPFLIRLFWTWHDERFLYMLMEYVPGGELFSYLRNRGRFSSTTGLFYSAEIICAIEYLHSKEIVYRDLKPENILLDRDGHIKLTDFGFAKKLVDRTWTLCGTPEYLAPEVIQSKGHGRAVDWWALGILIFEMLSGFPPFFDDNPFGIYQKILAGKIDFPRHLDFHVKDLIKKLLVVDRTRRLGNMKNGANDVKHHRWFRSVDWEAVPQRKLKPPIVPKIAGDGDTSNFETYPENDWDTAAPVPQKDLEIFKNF
Conditions: at 0.1 µM.

Test [19] addresses T7, cAMP-dependent protein kinase catalytic subunit PRKX (Homo sapiens). Conditions: at 1 µM.
Test [20] concerns the target Rho-associated protein kinase 1 (Homo sapiens) (UniProt Q13464). Conditions: at 0.1 µM.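 Also: values are mean percent inhibition of ROCK1.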

The structures appear in SMILES notation.

Sequence of Protein kinase C beta type (Homo sapiens) (P05771 2-671 limits assumed): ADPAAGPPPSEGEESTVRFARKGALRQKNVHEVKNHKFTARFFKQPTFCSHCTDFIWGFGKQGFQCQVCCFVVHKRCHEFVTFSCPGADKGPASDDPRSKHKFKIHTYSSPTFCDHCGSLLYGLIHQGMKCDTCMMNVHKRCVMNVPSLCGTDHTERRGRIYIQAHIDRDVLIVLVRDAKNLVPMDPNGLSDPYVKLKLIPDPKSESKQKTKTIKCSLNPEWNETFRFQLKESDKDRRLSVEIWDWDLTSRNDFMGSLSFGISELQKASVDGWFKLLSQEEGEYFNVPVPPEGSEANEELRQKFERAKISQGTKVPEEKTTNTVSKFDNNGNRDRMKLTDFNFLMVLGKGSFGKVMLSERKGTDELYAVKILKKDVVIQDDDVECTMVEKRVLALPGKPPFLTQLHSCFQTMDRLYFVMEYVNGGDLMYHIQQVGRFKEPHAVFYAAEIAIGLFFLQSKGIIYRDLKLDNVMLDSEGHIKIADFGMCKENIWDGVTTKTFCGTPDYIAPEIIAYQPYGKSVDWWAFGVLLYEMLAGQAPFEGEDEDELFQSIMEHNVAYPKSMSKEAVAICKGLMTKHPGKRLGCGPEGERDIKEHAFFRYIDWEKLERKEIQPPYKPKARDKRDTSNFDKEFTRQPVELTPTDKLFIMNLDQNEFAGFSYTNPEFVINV
Sequence of Protein kinase C theta type (Homo sapiens) (Q04759 whole entry, looked up): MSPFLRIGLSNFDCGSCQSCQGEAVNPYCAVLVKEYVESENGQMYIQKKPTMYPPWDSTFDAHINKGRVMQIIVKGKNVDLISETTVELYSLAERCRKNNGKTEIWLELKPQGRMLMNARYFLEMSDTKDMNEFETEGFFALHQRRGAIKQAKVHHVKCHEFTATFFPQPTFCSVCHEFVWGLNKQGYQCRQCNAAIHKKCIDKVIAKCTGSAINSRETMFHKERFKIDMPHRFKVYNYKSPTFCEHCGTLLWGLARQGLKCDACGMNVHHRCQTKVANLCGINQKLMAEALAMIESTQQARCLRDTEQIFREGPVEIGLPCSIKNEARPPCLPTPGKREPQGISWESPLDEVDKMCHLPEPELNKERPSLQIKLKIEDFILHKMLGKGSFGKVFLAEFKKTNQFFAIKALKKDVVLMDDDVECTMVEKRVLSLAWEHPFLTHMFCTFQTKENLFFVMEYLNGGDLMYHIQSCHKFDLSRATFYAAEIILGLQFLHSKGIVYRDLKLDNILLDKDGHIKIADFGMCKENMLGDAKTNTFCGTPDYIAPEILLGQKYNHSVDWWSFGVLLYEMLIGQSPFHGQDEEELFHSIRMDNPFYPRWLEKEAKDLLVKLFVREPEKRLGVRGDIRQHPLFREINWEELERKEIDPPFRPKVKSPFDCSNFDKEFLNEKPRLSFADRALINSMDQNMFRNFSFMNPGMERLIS
Sequence of Rho-associated protein kinase 1 (Homo sapiens) (Q13464 2-1354 limits assumed): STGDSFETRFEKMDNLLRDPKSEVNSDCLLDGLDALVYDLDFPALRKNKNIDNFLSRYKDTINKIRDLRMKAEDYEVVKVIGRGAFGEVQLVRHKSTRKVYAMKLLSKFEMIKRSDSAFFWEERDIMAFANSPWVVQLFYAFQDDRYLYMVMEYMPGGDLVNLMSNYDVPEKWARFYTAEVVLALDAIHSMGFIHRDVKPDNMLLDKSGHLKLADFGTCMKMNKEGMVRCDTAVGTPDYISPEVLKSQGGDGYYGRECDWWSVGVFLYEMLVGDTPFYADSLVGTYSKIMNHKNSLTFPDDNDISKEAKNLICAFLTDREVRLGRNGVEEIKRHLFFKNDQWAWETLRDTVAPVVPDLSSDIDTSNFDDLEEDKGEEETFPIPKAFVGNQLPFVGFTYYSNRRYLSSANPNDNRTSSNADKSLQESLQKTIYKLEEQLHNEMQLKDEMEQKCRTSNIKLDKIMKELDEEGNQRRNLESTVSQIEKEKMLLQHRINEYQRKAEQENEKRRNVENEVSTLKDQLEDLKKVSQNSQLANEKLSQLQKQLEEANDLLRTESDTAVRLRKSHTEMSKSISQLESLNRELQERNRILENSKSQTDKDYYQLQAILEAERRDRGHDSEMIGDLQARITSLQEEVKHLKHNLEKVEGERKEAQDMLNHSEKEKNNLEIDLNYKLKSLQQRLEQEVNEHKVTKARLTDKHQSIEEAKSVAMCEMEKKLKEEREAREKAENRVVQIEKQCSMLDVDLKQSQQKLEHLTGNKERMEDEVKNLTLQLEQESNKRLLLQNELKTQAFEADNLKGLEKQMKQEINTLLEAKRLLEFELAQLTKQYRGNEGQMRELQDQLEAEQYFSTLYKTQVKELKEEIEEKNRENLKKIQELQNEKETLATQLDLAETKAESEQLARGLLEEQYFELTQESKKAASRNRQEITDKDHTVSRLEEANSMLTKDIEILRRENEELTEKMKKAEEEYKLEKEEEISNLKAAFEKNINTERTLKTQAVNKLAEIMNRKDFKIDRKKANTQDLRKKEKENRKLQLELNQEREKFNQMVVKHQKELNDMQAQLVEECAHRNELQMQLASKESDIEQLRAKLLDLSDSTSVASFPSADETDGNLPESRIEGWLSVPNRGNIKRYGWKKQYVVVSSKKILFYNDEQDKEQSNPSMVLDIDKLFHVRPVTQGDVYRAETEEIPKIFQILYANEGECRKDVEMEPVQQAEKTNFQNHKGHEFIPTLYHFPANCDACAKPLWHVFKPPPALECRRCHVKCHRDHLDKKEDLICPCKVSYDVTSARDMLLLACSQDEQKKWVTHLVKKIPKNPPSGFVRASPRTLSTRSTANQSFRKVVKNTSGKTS

`CS(=O)(=O)CCNCc1coc(-c2ccc3ncnc(Nc4ccc(OCc5ccccc5)cc4)c3c2)c1`: the inhibition in [1] was 4.91%; in test [2], 1.33%; in [3], 0.97%; in test [4], 1.31%; in test [5] it was 1.25%; in [6], -0.17%. The inhibition in test [7] came out at 1.35%; in test [8], 1.97%; in [9], 2.95%; in test [10] it was 2.53%; in test [11] it was 2.1%; in test [12], 2.3%. For the same compound, the inhibition in [13] turned out to be 3.06%; in test [14] it was 1.72%; in [15], 3.25%; in test [16], 1.73%; in test [17], 3.41%; in [18], 1.12%. For the same compound, the inhibition was 0.96% in test [19] and 0.65% in test [20].

`Fc1ccc(-c2cc(-c3c[nH]nc3-c3ccccn3)ccn2)cc1`: the inhibition in [1] was 1.87%; in test [2], 2.53%; in test [3], 0.58%; in [4] it was 3.15%; in [5] it was 5.06%; in [6], 1.48%. The inhibition in [7] is 1.07%; in test [8], 4.79%; in test [9], 26.9%; in [10], 6.43%; in test [11], 32.4%; in test [12], 6.2%. Further, the inhibition in test [13] amounted to 20.5%; in test [14], 1.49%; in [15], 4.77%; in test [16], 1.37%; in [17], 2.9%; in test [18], 1.98%. The inhibition in test [19] is 5.03%; in test [20] it was -0.11%.

As usually defined, the inhibition is the change of the read-out against control, counted positive when it falls.
